Compound activity from PubChem BioAssay.
In the library only some 19% were active in any assay of this set; here they are far more common.
IL-1B inflam inh: qHTS for Inhibitors of Inflammasome Signaling: IL-1-beta AlphaLISA Primary Screen | THP-1 LPS/ATP IL-1B secretion, AlphaLISA, 16 h; stronger effect = lower value | activity change, % at 57.5 µM | hit rate 4.7% among 360,000; in the data active = activity change below about -50%; inconclusive = mostly about -30% to -49%
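Secreted IL-1B measured by AlphaLISA bead assay after 16 h compound exposure of THP-1 cells; compounds (final up to 57.5 uM) added 1 h before LPS (250 ng/mL) and ATP (1.25 mM) stimulation; lower signal means less secretion.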
TDP1 cell CPT: qHTS for Inhibitors of human tyrosyl-DNA phosphodiesterase 1 (TDP1): qHTS in cells in presence of CPT; AID 686979, 2013; chicken DT40 Tdp1-/-;hTDP1 cells + 20 nM CPT, ATP luminescence, 48 h; Potency, µM (series often up to 46.2 µM), for the others: at the highest dose activity change, negative = growth inhibition, actives largely listed as inhibitors; hit rate 12% among 420,000; note: potency is the fitted concentration of half-maximal effect; nearly all actives have a fitted effect of over 55% in size
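Chicken DT40 Tdp1-/- cells stably complemented with human TDP1 were seeded at 400 cells/well in medium containing 20 nM camptothecin, exposed to pin-transferred compounds, and grown at 37 °C for at least 48 hr. Viability was read as ATP luminescence.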
HT1080 IDH1KD tx: qHTS for induction of synthetic lethality in tumor cells producing 2HG: qHTS for the HT-1080-IDH1KD cell line; HT-1080 IDH1 knockdown viability, ATP luminescence, 48 h; Potency, µM (highest dose often 46.1 µM), inactives show top-dose activity, negative = toxicity, hits mostly cytotoxic; hit rate 2% among 360,000;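 note: potency is the fitted concentration of half-maximal effect; 0% = DMSO wells and -100% = cell-free medium wells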
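IDH1KD HT-1080 cells, 750/well, RPMI + 5% FBS; compound pinned after 2 h settling; 48 h, 37 °C; CellTiter-Glo luminescence; % activity normalised to DMSO and no-cell wells; curves fitted, classed by r2 and efficacy.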
DT40 TDP1 no CPT: qHTS for Inhibitors of human tyrosyl-DNA phosphodiesterase 1 (TDP1): qHTS in cells in absence of CPT | DT40 Tdp1-/- hTDP1 cells, no CPT, ATP luminescence, 48 h | Potency, µM (titrated, usually from 46.2 µM), for the others: at the highest dose activity change, negative = growth inhibition, hits mostly inhibitors | hit rate 15% among 420,000; note: potency is the fitted concentration of half-maximal effect; nearly all actives have a fitted effect of over 55% in size
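A cellular qHTS used chicken DT40 cells lacking endogenous Tdp1 but carrying stably transfected human TDP1. Compounds were applied without camptothecin, and cell growth kinetics were judged by ATP-dependent luminescence after ≥48 hr.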
HT1080NT lethal: qHTS for induction of synthetic lethality in tumor cells producing 2HG: qHTS for the HT-1080-NT fibrosarcoma cell line. Potency, µM (top dose mostly 46.1 µM), for inactives: at the highest dose activity, negative = less viability, actives largely listed as cytotoxic. hit rate 1.6% among 360,000. HT-1080-NT fibrosarcoma viability, CellTiter-Glo ATP luminescence, 48 h;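 note: NT is the 2HG producing partner of a matched IDH1 knockdown line; potency is the fitted concentration of half-maximal effect; 0% = DMSO-treated cells and -100% = media-only wells without cells; nearly all actives have a fitted effect of over 55% in size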
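Fibrosarcoma NT cells, 750 per well in 5% FBS RPMI, were exposed to compound for 48 hours. Viability: CellTiter-Glo luminescence.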
* = called active by the depositor; i = inactive; ? = inconclusive; · = no result shown; [ ] = another dose, or the depositor's remark. Unless noted, calls come from the whole dose curve; as a rule, active = well fitted curve in the direction sought with a large enough effect; inconclusive = small, poorly fitted or top-dose-only effect, or another doubt; inactive = no such curve, though single readings can be large; an effect the other way counts as inactive or inconclusive. Unless noted, % is set by controls: 0 for no effect and ±100 for the full control effect.

SMILES | IL-1B inflam inh | TDP1 cell CPT | HT1080 IDH1KD tx | DT40 TDP1 no CPT | HT1080NT lethal
O=c1cc(CSc2nnc(Nc3ccccc3F)s2)nc2sccn12 | -9.5 | ? | 18.4µM* | 23.1µM* | ?
CCc1ccc(OCC(=O)N/N=C/c2cc([N+](=O)[O-])ccc2N2CCCCCC2)cc1 | -16.1 | ? | 4.1% | ? | 6.8%
O=C(c1ccc2[nH]ccc2c1)N1CCOc2ccc(CN3CCN(c4ccccn4)CC3)cc2C1 | · | -4.0%[9.04 µM] | · | ? | ·
Cc1nc(N)sc1-c1csc(Nc2cccc(O)c2)n1 | -24.6 | ? | -19.4% | ? | -11.9%
CC(Nc1nc(-c2ccc(F)cc2)cs1)c1nc2cc(Cl)c(Cl)cc2n1CCCO (stereo not drawn) | -24.0 | ? | ? | ? | ?
Cc1ccc(C(=O)N2CCc3ccccc32)o1 | -3.9 | -16.5% | -23.3% | 3.26µM* | -14.5%
O=C(COc1ccc2c(c1)CCC2)NCc1ccc(Cl)cc1 | 43.4 | -16.3% | 6.0% | 10.0% | -3.2%
COc1cc(C2NC(=O)NC(C)=C2C(=O)OC(C)C)ccc1OC(=O)c1ccco1 (stereo not drawn) | 0.3 | ? | -6.7% | -12.3% | 0.5%
CC(C)(C)NC(=O)CN(C(=O)Cn1nnc(-c2ccc(Cl)cc2)n1)C1CCN(Cc2ccccc2)CC1 | -81.7* | ? | ? | 20.6µM* | ?
CCOC(=O)C1=C(CN2CCN(C(=O)c3ccco3)CC2)NC(=O)NC1c1ccc(Cl)cc1 (stereo not drawn) | -10.6 | ? | -18.6% | ? | -26.1%
CC(C)(C#N)Cc1cc(CC(C)(C)C#N)cc(C(C)(C)C)c1 | 23.4 | -11.5% | 0.0% | -14.0% | 12.1%
COc1ccc(C2(CNC(=O)/C=C\c3ccco3)CCCC2)cc1OC | 12.9 | 18.4µM* | 0.3% | 29.1µM* | 6.1%
CCN(CC)S(=O)(=O)c1ccc(N2CCOCC2)c(NC(=O)COc2ccccc2C#N)c1 | 4.1 | ? | -2.6% | 2.6% | -2.7%
O=C1C(Cl)=C(NCc2ccco2)C(=O)c2ccccc21 | -95.2* | 11.6µM* | 16.4µM* | 8.2µM* | ?
CC(=O)Cn1ncc(N(C)Cc2ccccc2)c(Cl)c1=O | 21.2 | 1.9% | 3.3% | -1.3% | -0.1%
Cc1ccccc1OCC(O)CN1CCN(CC(O)COc2ccccc2C)CC1 (stereo not drawn) | -11.6 | ? | -23.4% | ? | -14.9%
N#Cc1ccc(CN2CCC3(CC2)CCN(C(=O)c2cnccn2)CC3)cc1 | · | 14.0% | · | 27.4% | ·
C/C(=N\NC(=O)CCc1ccc(S(=O)(=O)N2CCOCC2)cc1)c1ccc(Br)cc1 | 0.4 | 6.0% | 1.1% | 3.9% | 2.2%
CCCCC(=O)Nc1ccccc1C(=O)OCc1cc(=O)n2nc(C3CCCCC3)sc2n1 | · | ? | · | -28.8% | ·
CCOC(=O)c1c(-c2ccccc2)csc1NC(=O)c1cc(-c2ccc(Cl)cc2)on1 | · | -9.0% | · | -9.7% | ·
CC(C)(C)c1ccc(C(=O)N2CCC(c3noc(-c4ccc(S(=O)(=O)N5CCCC5)cc4)n3)CC2)cc1 | · | 20.6µM* | · | 18.4µM* | ·
CCOc1ccccc1CNC(=O)c1cc(-c2ccc(C)c(C)c2)nc2ccccc12 | · | 20.6µM* | · | ? | ·
COc1cc(OC)cc(C2=Cc3ccc(OC)cc3C(CC(C)=O)N2c2ccc(-c3cccs3)cc2)c1 (stereo not drawn) | 0.5 | 20.6µM* | -11.7% | 8.2µM* | -1.6%
CCOc1ccccc1NC(=O)C(NCC1CCCCC1)c1ccccc1 (stereo not drawn) | 50.7 | ? | -5.8% | -82.4% | -1.9%
COc1ccccc1Nc1nc2c(s1)CCC2 | -11.1 | 14.6µM* | 1.7% | ? | 1.2%
SMILES | IL-1B inflam inh | TDP1 cell CPT | HT1080 IDH1KD tx | DT40 TDP1 no CPT | HT1080NT lethal
CC(C)(C)c1ccc(C(=O)OC/C(O)=C(\C#N)c2nc3ccccc3s2)cc1 | i | ? | 7.8% | ? | 11.6%
COC(=O)C1CCN(Cc2ccc(OCCCN3CCN(c4ccc([N+](=O)[O-])cc4)CC3)cc2)CC1 | 1.4 | 7.31µM* | 14.6µM* | 10.3µM* | -20.6%
COc1ccccc1NC(=O)c1ccc(NC(=O)C2COc3ccccc3O2)cc1 (stereo not drawn) | -55.2* | ? | -0.1% | ? | -17.7%
CC(=O)Nc1sc(N/N=C\c2ccccc2Cl)nc1-c1cccs1 | -2.9 | 16.4µM* | -26.5% | 18.4µM* | -10.8%
Cc1ccc(S(=O)(=O)CCC(=O)OCC(=O)c2ccc(C)c(C)c2)cc1 | 9.1 | -0.6% | 9.9% | -5.3% | 16.1%
Cc1cccc2sc(NNC(=O)c3cc(=O)c4ccccc4o3)nc12 | 23.8 | ? | -12.9% | ? | 0.0%
CC1=C(C(=O)N(C)C)CC(CC(=O)NC(c2ccccc2)c2ccccc2)C(=O)N1Cc1ccc(F)cc1 (stereo not drawn) | 22.5 | ? | 5.6% | 18.4µM* | 2.2%
Cc1ccc(-n2ncc(C(=O)Nc3ccc4c(c3)OCO4)c2C2CCN(C(=O)OC(C)(C)C)CC2)cc1 | · | 20.6µM* | · | 20.6µM* | ·
CSCCC(NS(=O)(=O)c1ccc(C)cc1)C(=O)N1CC=C(c2ccccc2)CC1 (stereo not drawn) | 4.6 | -13.5% | 7.3% | ? | -2.7%
Cc1cccc(NC(=O)c2cccc(NC(=O)c3ccco3)c2)c1C | ? | -27.6% | -2.3% | ? | 14.2%
Cc1ccc(-n2c(-c3cccc(C)c3)n[nH]c2=S)cc1 | 15.2 | -13.2% | 10µM* | ? | ?
COCCN(C(=O)CSc1nc2ccccc2c(=O)n1CCOC)c1c(N)n(Cc2ccccc2)c(=O)[nH]c1=O | -4.9 | 6.2% | 20.9% | -21.8% | -0.1%
Cc1cccc(N2CCN(C(=O)C3CCN(S(=O)(=O)N4CCOCC4)CC3)CC2C)c1 (stereo not drawn) | 21.7 | 18.4µM* | -7.4% | 20.6µM* | -1.9%
Cc1ccc(OCC(O)CN2CCCC2)cc1 (stereo not drawn) | 12.7 | 6.6% | 7.6% | 0.9% | 8.2%
Fc1ccccc1NC(=S)N/N=C/c1ccccc1Br | 12.7 | ? | 7.08µM* | ? | 7.08µM*
Cc1c(Cl)cn2c(=O)cc(CN3CCN(c4ccccc4)CC3)nc2c1Cl | 42.7 | -20.3% | ? | ? | 16.6%
COc1cccc(CN2CCc3nnc(CCc4ccccc4)n3CC2)c1OC | · | 0.4%[9.04 µM] | · | -9.5% | ·
CC(=O)C1=C(S(=O)(=O)c2ccc(C)cc2)CS(=O)(=O)C1 | ? | 3.66µM* | ? | 4.61µM* | ?
